Assay results from PubChem BioAssay (EPA / NIEHS).
Results filed as inconclusive are left out. Activity calls are given as the source filed them. Rule for the calls, unless noted: active = hit-call score of the fitted dose curve at least 0.9, where 1 is the maximum; inactive = score below 0.9.

Experiments:
[1] = read-out: Interleukin-8 (IL8), CXCL8 (gene 3576); assay: BSK_3C_IL8: BioMAP Diversity Plus: 3C Assay for Interleukin-8 (IL8) Biomarker Activity (AID 2283020); conditions: primary human endothelial cells (HUVEC); actives raise or lower the signal
Outline: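 Endothelial primary cells of human umbilical vein origin are dosed with chemical; after 24 h the IL-8 biomarker is measured by ELISA, and concentration–response is fitted in both directions versus DMSO.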

[2] = read-out: Monokine induced gamma interferon (MIG), CXCL9 (gene 4283); assay: BSK_3C_MIG: BioMAP Diversity Plus: 3C Assay for Monokine induced gamma interferon (MIG) Biomarker Activity (AID 2283021); conditions: primary human endothelial cells (HUVEC); actives raise or lower the signal;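 for AC50: MIG protein level measured by immunoassay in the treated endothelial cultures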
Outline: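 Endothelial primary cells (human umbilical vein) are dosed with test chemical in the 3C system. MIG levels are measured by ELISA at 24 h and fitted in both directions relative to DMSO.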

[3] = target: human Vitamin D Receptor (VDR), VDR (gene 7421) (UniProt P11473); assay: ATG_VDR_TRANS: Attagene TRANS-FACTORIAL HepG2 Assay for human Vitamin D Receptor (VDR) (AID 2283022; active = hit-call score of the fitted dose curve at least 0.9, where 1 is the maximum)
Sequence of human Vitamin D Receptor (VDR), VDR (gene 7421) (P11473 whole entry, looked up, the tested form may be a part): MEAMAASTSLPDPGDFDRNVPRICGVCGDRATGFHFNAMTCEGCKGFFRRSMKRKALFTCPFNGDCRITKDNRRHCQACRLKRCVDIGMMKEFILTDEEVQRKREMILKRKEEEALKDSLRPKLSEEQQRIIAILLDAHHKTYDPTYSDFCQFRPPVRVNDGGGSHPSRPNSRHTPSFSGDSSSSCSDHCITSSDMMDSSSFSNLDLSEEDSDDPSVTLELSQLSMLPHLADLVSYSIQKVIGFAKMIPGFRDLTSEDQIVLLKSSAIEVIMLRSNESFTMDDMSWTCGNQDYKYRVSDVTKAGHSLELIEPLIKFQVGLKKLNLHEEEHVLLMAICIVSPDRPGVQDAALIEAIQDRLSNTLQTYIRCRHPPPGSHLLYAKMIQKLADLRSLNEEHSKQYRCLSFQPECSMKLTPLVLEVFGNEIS
Outline: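 HepG2 cells were transiently transfected with multiple GAL4-UAS reporter units, so signal reflects exogenous chimeric receptor-Gal4 activity. After 24 h compound exposure, reporter mRNA was measured by RT-PCR, fluorescent labelling and capillary electrophoresis, fitted for gain of signal versus DMSO.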

[4] = BSK_3C_SRB: Viability Assessment in the BioMAP Diversity Plus: 3C Assay (AID 2283023); conditions: primary human endothelial cells (HUVEC);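 note: fitted both ways against DMSO so a hit may be signal rise or drop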
Outline: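 Primary human umbilical vein endothelial cells in the 3C system were read 24 h after compound dosing. Total protein was stained with 0.1% sulforhodamine B after 10% TCA fixation and read at 560 nm, with bidirectional fitting against DMSO as baseline.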

[5] = read-out: Matrix Metallopeptidase 1 (MMP1), MMP1 (gene 4312); assay: BSK_BE3C_MMP1: BioMAP Diversity Plus: BE3C Assay for Matrix Metallopeptidase 1 (MMP1) Biomarker Activity (AID 2283024); conditions: primary human bronchial epithelial cells; actives raise or lower the signal
Outline: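 MMP1 signal, measured by ELISA after a 24 h chemical exposure of human primary bronchial epithelial cells, is analysed with bidirectional fitting using DMSO as negative control.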

[6] = BSK_3C_Vis: BioMAP Diversity Plus: 3C Assay for Morphology Visualization (AID 2283025); conditions: primary human endothelial cells (HUVEC);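 note: fitted both ways so gain or loss versus DMSO counts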
Outline: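 Morphology read by light microscopy serves as a background control for the multiplexed 3C assay in human umbilical vein endothelial cells, taken 24 h after dosing, with DMSO as the negative control and bidirectional curve fitting.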

[7] = read-out: Pselectin, SELP (gene 6403); assay: BSK_4H_Pselectin: BioMAP Diversity Plus: 4H Assay for Pselectin Biomarker Activity (AID 2283026); conditions: primary human endothelial cells (HUVEC); actives raise or lower the signal
Outline: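 Endothelial primary cells (human umbilical vein) are dosed, incubated 24 h, and assayed for surface P-selectin by ELISA; responses in either direction are fitted relative to the DMSO negative control.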

[8] = BSK_4H_SRB: Viability Assessment in the BioMAP Diversity Plus: 4H Assay (AID 2283027); conditions: primary human endothelial cells (HUVEC);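 note: cells exposed to compound for 24 h before staining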;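 for AC50: curves fitted both ways versus DMSO so AC50 may be loss or gain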
Outline: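 Cytotoxicity readout: sulforhodamine B (0.1%) staining of total protein after 10% TCA fixation, measured at 560 nm in human umbilical vein endothelium at 24 h. DMSO set the baseline; fitting was bidirectional.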

[9] = BSK_BE3C_SRB: Viability Assessment in the BioMAP Diversity Plus: BE3C Assay (AID 2283028); conditions: primary human bronchial epithelial cells;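 for AC50: fitted both ways so AC50 may mark signal gain or loss versus DMSO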
Outline: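 Human primary bronchial epithelial cells were exposed to test chemicals for 24 h. Total protein in parallel cultures was then measured by staining with 0.1% sulforhodamine B after 10% TCA fixation, with absorbance read at 560 nm. Activity was fitted bidirectionally against DMSO.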

[10] = read-out: Thrombomodulin, THBD (gene 7056); assay: BSK_3C_Thrombomodulin: BioMAP Diversity Plus: 3C Assay for Thrombomodulin Biomarker Activity (AID 2283029); conditions: primary human endothelial cells (HUVEC); actives raise or lower the signal
Outline: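 Endothelial cells from umbilical vein are dosed with test chemical and incubated 24 h. Thrombomodulin is then quantified by ELISA, with DMSO serving as negative control and activity baseline.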

[11] = read-out: Urokinase-type plasminogen activator receptor (uPAR), PLAUR (gene 5329); assay: BSK_4H_uPAR: BioMAP Diversity Plus: 4H Assay for Urokinase-type plasminogen activator receptor (uPAR) Biomarker Activity (AID 2283030); conditions: primary human endothelial cells (HUVEC); actives raise or lower the signal
Outline: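 Primary human umbilical vein endothelial cells were exposed to chemical for 24 h before cell-surface uPAR was quantified by ELISA. Activity was fitted bidirectionally against the DMSO negative control baseline.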

[12] = read-out: Vascular endothelial growth factor receptor 2 (Homo sapiens) (UniProt P35968); assay: BSK_4H_VEGFRII: BioMAP Diversity Plus: 4H Assay for Vascular endothelial growth factor receptor 2 (VEGFR2) Biomarker Activity (AID 2283031); conditions: primary human endothelial cells (HUVEC); actives raise or lower the signal;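 for AC50: cell-surface VEGFR2 protein level quantified by ELISA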
Outline: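 Primary human umbilical vein endothelial cells in the BioMAP 4H system were dosed with test chemical, and 24 h later VEGFRII was measured by ELISA. Activity was fitted bidirectionally against DMSO as negative control and baseline.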

[13] = read-out: Human Leukocyte Antigen - DR isotype (HLADR), HLA-DRA (gene 3122); assay: BSK_BE3C_HLADR: BioMAP Diversity Plus: BE3C Assay for Human Leukocyte Antigen - DR isotype (HLADR) Biomarker Activity (AID 2283032); conditions: primary human bronchial epithelial cells; actives raise or lower the signal
Outline: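 Chemicals are dosed onto BE3C bronchial epithelial cultures of human origin and left 24 h. HLA-DR is then measured by ELISA, and the endpoint is fitted in both directions using DMSO as the activity baseline.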

[14] = read-out: Vascular cell adhesion molecule 1 (VCAM1), VCAM1 (gene 7412); assay: BSK_4H_VCAM1: BioMAP Diversity Plus: 4H Assay for Vascular cell adhesion molecule 1 (VCAM1) Biomarker Activity (AID 2283033); conditions: primary human endothelial cells (HUVEC); actives raise or lower the signal
Outline: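 Chemicals are added to primary human umbilical vein endothelial cells. After 24 h, VCAM-1 levels are measured by ELISA. Values come from bidirectional fitting referenced to DMSO.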

[15] = read-out: Interferon-gamma inducible Protein 10 (IP10), CXCL10 (gene 3627); assay: BSK_BE3C_IP10: BioMAP Diversity Plus: BE3C Assay for Interferon-gamma inducible Protein 10 (IP10) Biomarker Activity (AID 2283034); conditions: primary human bronchial epithelial cells; actives raise or lower the signal
Outline: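 IP-10 quantified by ELISA serves as the endpoint. Cells: primary human bronchial epithelium, read 24 h after compound addition. Activity is derived by bidirectional fitting with DMSO as negative control.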

[16] = read-out: Monokine induced gamma interferon (MIG), CXCL9 (gene 4283); assay: BSK_BE3C_MIG: BioMAP Diversity Plus: BE3C Assay for Monokine induced gamma interferon (MIG) Biomarker Activity (AID 2283035); conditions: primary human bronchial epithelial cells; actives raise or lower the signal;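 note: MIG protein measured by ELISA in BE3C cultures after 24 h of dosing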
Outline: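 hu bronchial epithelial 1° cells, 24 h cpd; MIG by ELISA; bidirectional fit, DMSO = baseline.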

[17] = read-out: Transforming growth factor beta 1 (TGFb1), TGFB1 (gene 7040); assay: BSK_BE3C_TGFb1: BioMAP Diversity Plus: BE3C Assay for Transforming growth factor beta 1 (TGFb1) Biomarker Activity (AID 2283036); conditions: primary human bronchial epithelial cells; actives raise or lower the signal
Outline: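 Bronchial epithelial primary cells are treated with test chemical, then TGF-b1 is quantified by ELISA after 24 hours. Values derive from bidirectional fitting against DMSO, with cytotoxicity checked by SRB staining in parallel cultures.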

[18] = read-out: Plasminogen activator inhibitor-1 (PAI1), SERPINE1 (gene 5054); assay: BSK_BE3C_PAI1: BioMAP Diversity Plus: BE3C Assay for Plasminogen activator inhibitor-1 (PAI1) Biomarker Activity (AID 2283037); conditions: primary human bronchial epithelial cells; actives raise or lower the signal
Outline: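 Values derive from bidirectional fitting against DMSO baseline of PAI-1 levels, measured by ELISA in human bronchial epithelial cells 24 h after compound addition.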

[19] = read-out: urokinase plasminogen activator (uPA), PLAU (gene 5328); assay: BSK_BE3C_uPA: BioMAP Diversity Plus: BE3C Assay for urokinase plasminogen activator (uPA) Biomarker Activity (AID 2283038); conditions: primary human bronchial epithelial cells; actives raise or lower the signal
Outline: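 Human primary bronchial epithelial cells were exposed to chemical for 24 h, then uPA levels were measured by ELISA. Responses were fitted bidirectionally against DMSO as negative control and baseline. Parallel SRB staining of total protein gauged overt cytotoxicity.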

[20] = read-out: Urokinase-type plasminogen activator receptor (uPAR), PLAUR (gene 5329); assay: BSK_BE3C_uPAR: BioMAP Diversity Plus: BE3C Assay for Urokinase-type plasminogen activator receptor (uPAR) Biomarker Activity (AID 2283039); conditions: primary human bronchial epithelial cells; actives raise or lower the signal
Outline: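 Steps: dose human primary bronchial epithelial cells, incubate 24 h, measure uPAR by ELISA, then fit gain- or loss-of-signal response bidirectionally relative to DMSO.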

Measured: AC50

CCOP(=S)(OCC)SCS(=O)(=O)CC
inactive: [1] | [2] | [3] | [4] | [5] | [6] | [7] | [8] | [9] | [10] | [11] | [12] | [13] | [14] | [15] | [16] | [17] | [18] | [19] | [20]

c1nc[nH]n1
inactive: [1] | [2] | [3] | [4] | [5] | [6] | [7] | [8] | [9] | [10] | [11] | [12] | [13] | [14] | [15] | [17] | [18] | [19] | [20]

CCC1(c2ccccc2)C(=O)N=C(O)NC1=O (stereo unspecified)
inactive: [1] | [2] | [3] | [4] | [5] | [6] | [7] | [8] | [9] | [10] | [11] | [12] | [13] | [14] | [15] | [16] | [17] | [18] | [19] | [20]

COP(N)(=S)OC
inactive: [1] | [2] | [3] | [4] | [5] | [6] | [7] | [8] | [9] | [10] | [11] | [12] | [13] | [14] | [15] | [16] | [17] | [18] | [19] | [20]

CCOP(=S)(NC(C)C)Oc1ccccc1C(=O)OC(C)C (stereo unspecified)
inactive: [1] | [2] | [3] | [4] | [5] | [6] | [7] | [8] | [9] | [10] | [11] | [12] | [13] | [14] | [15] | [17] | [18] | [19] | [20]

Nc1ccc([N+](=O)[O-])cc1Cl
inactive: [1] | [2] | [3] | [4] | [5] | [6] | [7] | [8] | [9] | [10] | [11] | [12] | [13] | [14] | [15] | [17] | [18] | [19] | [20]

C=CC(=O)OCC(CC)(COC(=O)C=C)COC(=O)C=C
active: [1] 3.18 µM | [2] 3.68 µM | [4] 2.33 µM | [5] 11.4 µM | [6] 2.98 µM | [7] 2.25 µM | [8] 4.07 µM | [9] 20 µM | [11] 4.07 µM | [12] 5.14 µM | [13] 3.18 µM | [14] 2.45 µM | [15] 4.45 µM | [17] 6.86 µM | [18] 10.5 µM | [19] 4.96 µM | [20] 7.24 µM
inactive: [3] | [10]
